High-throughput results as filed in PubChem.
Most compounds without a hit are left out; they make up all but 2.4% or so of the library.
D2 ag-1: activates the human D2 dopamine receptor | activation, % (concentration not given with the values) | P14416 | 360,000 tested, 0.084% active | DiscoveRx PathHunter D2 beta-arrestin, luminescence, 90 min; 100% = 57 uM dopamine signal | AID 624465; in the data active = activation above about 40%; inconclusive = between about 15% and that limit
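DiscoveRx PathHunter D2 beta-arrestin cells (2,100/well) attached overnight, then compound-stimulated 90 min at 37 C in HBSS/10 mM HEPES/0.1% Tween-20 buffer; beta-galactosidase complementation read by luminescence after 1 h at ambient temperature. Dopamine 57 uM final (EC100) as control.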
D2 PAM-1: potentiates the human D2 dopamine receptor allosterically; P14416; DiscoveRx D2 beta-arrestin cells, luminescence, 90 min; 100% = 57 uM dopamine signal; potentiation, % (concentration not given with the values); 360,000 tested, 0.23% active; AID 624464; in the data active = potentiation above about 50%; inconclusive = mostly about 30% to 49%
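D2 cells co-treated with compound plus 50 nM dopamine (EC20) for 90 min at 37 deg C to detect potentiation. Beta-arrestin recruitment was read as enzyme-fragment luminescence after 1 h at ambient temperature. Full response was set by 57 uM dopamine.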
D2 antag: antagonizes the human D2 dopamine receptor; 340,000 tested, 2% active; inhibition, % at 10 µM; P14416; HEK293 TREx D2 cells, calcium flux, dopamine EC80; in the data active = inhibition above about 30%; inactive = below that, where a call was filed
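Calcium mobilization kinetics were recorded at 1 s intervals in tetracycline-induced HEK293 T-REx D2 cells, first for 180 s after compound addition and then 180 s after EC80 dopamine.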
D2 ag-2: agonists of human D2 dopamine receptor | P14416 | HEK293 T-REx D2 cells, calcium flux agonist mode | activation, % at 2 µM | 340,000 tested, 0.53% active | AID 485358;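 active = activation over 3 SD above normal in the single-dose calcium agonist read, cut at about 30% in these data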
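Tetracycline-induced HEK293 Trex cells with D2 receptor force-coupled to calcium signaling, plated overnight at 30 C and loaded with no-wash calcium dye. Calcium flux read kinetically for 180 s after compound addition; responses flag agonists.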
D2 PAM-2: positively modulates the human D2 dopamine receptor allosterically; potentiation, % at 10 µM; HEK293 T-REx D2, calcium flux, EC20 dopamine potentiation; AID 485347; 340,000 tested, 0.34% active; P14416;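 active = potentiation over 3 SD above the plate norm, cut at about 30% in these data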
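Calcium flux readout, no-wash dye, 1 read/s. Inducible HEK293 Trex D2 line, overnight 30 C. Compound alone 180 s (agonist flags), then EC20 dopamine, another 180 s to score potentiation.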
D3 arrestin ag: confirmation of human D3 dopamine receptor agonists, beta-arrestin | DiscoveRx D3 beta-arrestin cells, luminescence, 90 min | shares compounds with D2 ag-2 | 2,300 tested, 4% active | Potency, µM (titrated, usually from 76.9 µM), usual class: activators; also: nearly all actives have a fitted effect of over 70% in size
Target sequence (P35462 whole entry, looked up): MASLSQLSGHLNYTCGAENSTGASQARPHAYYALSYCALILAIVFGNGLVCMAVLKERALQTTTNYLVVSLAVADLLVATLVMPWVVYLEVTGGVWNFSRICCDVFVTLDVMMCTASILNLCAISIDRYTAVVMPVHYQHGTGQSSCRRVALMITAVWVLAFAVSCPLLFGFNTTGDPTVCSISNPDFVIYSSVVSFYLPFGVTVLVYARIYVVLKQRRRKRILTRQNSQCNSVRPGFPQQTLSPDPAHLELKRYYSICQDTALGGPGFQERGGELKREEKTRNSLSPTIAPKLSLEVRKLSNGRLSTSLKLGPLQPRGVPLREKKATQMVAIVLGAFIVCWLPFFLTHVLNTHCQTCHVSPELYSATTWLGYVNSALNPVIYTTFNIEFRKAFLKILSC
D2 ag-3: activates human D2 dopamine receptor in D3 counterscreen; shares compounds with D2 ag-2; DiscoveRx PathHunter D2 beta-arrestin, luminescence, 90 min; response scale: percent relative to full dopamine signal; Potency, µM (titrated, usually from 76.9 µM), hits mostly activators; 2,300 tested, 5.9% active; also: nearly all actives have a fitted effect of over 70% in size
Of the large screens only hits and unclear results are named; the others gave an inactive call (follow-up assays come after a bar, where shown). Unless noted, calls follow the shape of the dose curve; as a rule, active = well fitted activation curve with a large enough effect; inconclusive = small, poorly fitted or top-dose-only effect; inactive = flat fitted curve, though single readings scatter.

O=C(c1ccc2c(c1)[nH]c(=S)n1c3ccccc3nc21)N1CCN(c2ncccn2)CC1	none
COc1ccc(/C=N/Nc2nnc(C)n2N)cc1OC(C)=O	none | D3 arrestin ag inconclusive | D2 ag-3 inactive
Cc1cccc(C)c1OCC(O)CN1CCN(c2ccccn2)CC1 (stereo unspecified)	D2 ag-1 inconclusive, D2 PAM-1 inconclusive, D2 antag 78, D2 ag-2 77 | D3 arrestin ag 0.2µM | D2 ag-3 5µM
O=C(CCN1CCN(c2ccccc2)CC1)Nc1ccc(OCc2ccccc2)cc1	D2 antag 65.0, D2 ag-2 52.7 | D3 arrestin ag inconclusive | D2 ag-3 inconclusive
CCCS(=O)(=O)N1CC(=O)N(c2ccccc2F)C(C)(C(=O)NC2CCCCCC2)C1 (stereo unspecified)	none (no result: D2 ag-1, D2 PAM-1, D2 antag)
Cc1ccc(CN(C(=O)c2cccs2)C2CCS(=O)(=O)C2)cc1 (stereo unspecified)	none
Fc1ccccc1N1CCN(c2ncnc3c2nc2n3CCCCC2)CC1	none (no result: D2 ag-1, D2 PAM-1, D2 antag)
Cc1ccc(C(=O)OCC(=O)N(C)c2ccccc2)c(C)c1	none
COc1ccc(/C=C/C(=O)NC(=S)NN2CCCCC2c2cccnc2)cc1OC (stereo unspecified)	D2 ag-2 49 | D3 arrestin ag inactive | D2 ag-3 inactive
COc1cccc(CN2CCN(Cc3cc4ccccc4o3)CC2CCO)c1 (stereo unspecified)	D2 ag-2 43 | D3 arrestin ag inactive | D2 ag-3 inactive
O=C(NCCOC(=O)c1ccc(C(=O)OCCNC(=O)c2cccnc2)s1)c1cccnc1	D2 ag-2 69 | D3 arrestin ag inactive | D2 ag-3 inactive
O=C(O)C1CCCN1S(=O)(=O)c1cccc2nsnc12 (stereo unspecified)	D2 ag-2 45 | D3 arrestin ag inactive | D2 ag-3 inactive
CC(C)c1ccc(OCC(=O)NCC(c2ccc(Cl)cc2)N2CCOCC2)cc1 (stereo unspecified)	none (no result: D2 ag-1, D2 PAM-1, D2 antag)
O/C=c1\ccc2cccc3nc(C(F)(F)F)nc1c23	none
COc1ccc(C(=O)NCC(c2ccc3c(c2)OCO3)N2CCN(C)CC2)cc1OC (stereo unspecified)	none (no result: D2 ag-1, D2 PAM-1, D2 antag)
CCOc1ccc(S(=O)(=O)N(CC(=O)Nc2ccc3c(c2)OCO3)c2ccccc2)cc1	none (no result: D2 ag-1, D2 PAM-1, D2 antag)
COc1ccccc1/C=N/NC(=O)c1ccc(CN2C(=O)c3cccc4cccc2c34)cc1	none | D3 arrestin ag inactive | D2 ag-3 inactive
N#CCCN(C(=O)COC(=O)COc1ccccc1Cc1ccccc1)c1ccccc1	none | D3 arrestin ag inactive | D2 ag-3 inactive
CN(C(=O)c1ccc(NC(=O)Cc2ccc(NC(=O)C3CCN(C(=O)c4ccccc4)CC3)cc2)cc1)C1CC1	none | D3 arrestin ag inactive | D2 ag-3 inactive
CCc1nnc(NC(=O)c2ccc3c(=O)n4c(nc3c2)CCCCC4)s1	none | D3 arrestin ag inactive | D2 ag-3 inactive
Cc1cccc(OCC(=O)OC(C)C(=O)Nc2ccc(Cl)cn2)c1 (stereo unspecified)	none
Cc1ccc(NC(=O)c2oc3ccc(S(=O)(=O)N4CCCCCC4)cc3c2C)c(C)c1	none (no result: D2 ag-1, D2 PAM-1, D2 antag)
Cc1ccc2c(c1)C(=O)OC(C(=O)Nc1ccccc1C(=O)O)C2 (stereo unspecified)	none (no result: D2 ag-1, D2 PAM-1, D2 antag)
COc1cc(NC(=O)NCCN2CCN(c3ccccc3)CC2)cc(OC)c1OC	D2 antag 76, D2 ag-2 75 | D3 arrestin ag inactive | D2 ag-3 inconclusive
CCc1ccc(NCc2cc3cc4c(cc3n(CC(=O)Nc3ccccc3Cl)c2=O)OCO4)cc1	none (no result: D2 ag-1, D2 PAM-1, D2 antag)
CC/C(=N\NC(=O)COc1ccc(Br)cc1)c1ccc(OC)c(OC)c1	none (no result: D2 antag, D2 ag-2, D2 PAM-2)
CC(=O)N(c1ccc2oc(=O)sc2c1)S(=O)(=O)c1ccccc1	D2 PAM-1 inconclusive
O=C(CN1C(=O)COc2ccc(S(=O)(=O)N3CCOCC3)cc21)NCc1ccc(Cl)cc1	none (no result: D2 ag-1, D2 PAM-1, D2 antag)
COc1ccccc1C(=O)NCCN1CCN(c2ccccc2)CC1	D2 ag-1 inconclusive, D2 PAM-1 inconclusive, D2 antag 83, D2 ag-2 72 | D3 arrestin ag inconclusive | D2 ag-3 inconclusive
COc1ccc(S(=O)(=O)N(CC(=O)N2CCC(C)CC2)c2ccc(C)cc2)cc1	none (no result: D2 ag-1, D2 PAM-1, D2 antag)
NNC(=O)CCn1nnc2ccccc21	none (no result: D2 antag, D2 ag-2) | D3 arrestin ag inactive | D2 ag-3 inactive
O=C(COC(=O)c1cc[n+]([O-])cc1)Nc1ccc(Br)cc1	none
Cc1ccc(S(=O)(=O)C(CNC(=O)COc2ccccc2)c2ccco2)cc1 (stereo unspecified)	none (no result: D2 ag-1, D2 PAM-1, D2 antag)
Cn1c(C(=O)NCc2ccc(F)cc2)cc2cc(S(=O)(=O)N3CCCCC3)ccc21	none (no result: D2 ag-1, D2 PAM-1, D2 antag)
COc1ccc(C(=O)Nc2ccc(N3CCN(Cc4ccccc4)CC3)cc2)cc1	none
CCOc1ccccc1NC(=O)NCCn1c(=O)oc2ccc(C)cc21	none (no result: D2 ag-1, D2 PAM-1, D2 antag)
CCC(C)n1c(=O)c2sccc2n2c(CCCC(=O)Nc3ccc(F)cc3)nnc12 (stereo unspecified)	none (no result: D2 ag-1, D2 PAM-1, D2 antag)
O=C(c1ccc2c(=O)n(CCc3ccccc3)c(=O)[nH]c2c1)N1CCN(c2ccc(F)cc2)CC1	none
Cc1ccc(CN2CCN(c3ccccc3)CC2)o1	D2 ag-1 inconclusive, D2 antag 69.9, D2 ag-2 49.3 | D3 arrestin ag inactive | D2 ag-3 inconclusive
Cc1ccccc1CN1CCN(C(=O)c2ccco2)CC1	D2 ag-1 47.4, D2 antag 69.7, D2 ag-2 80.7 | D3 arrestin ag inconclusive | D2 ag-3 20µM
CC1(C)C2CC[C@]1(C)C(=O)N(CCCCN1CCN(c3ccccn3)CC1)C2=O	D2 ag-1 70, D2 PAM-1 inconclusive, D2 antag 116, D2 ag-2 86 | D3 arrestin ag inconclusive | D2 ag-3 0.063µM
CCOC(=O)c1cccnc1SCC(=O)Nc1ccc(C)cc1C	none (no result: D2 ag-1, D2 PAM-1, D2 antag)
N#Cc1ccc(C2=CC(=O)C[C@H](c3ccc(F)cc3)C2)cc1	none | D3 arrestin ag inactive | D2 ag-3 inactive
CS(=O)(=O)Nc1ccc(-c2nc3ccccc3s2)cc1	none (no result: D2 ag-1, D2 PAM-1, D2 antag, D2 ag-2)
COc1ccc(CN=Cc2[nH]c3ccc(Br)c(Cl)c3c2O)cc1	D2 antag 43, D2 ag-2 51 | D3 arrestin ag inactive | D2 ag-3 inactive
O=[N+]([O-])c1cccc(-c2ccc(CN3CCN(c4ccccc4)CC3)o2)c1	D2 antag 46.8, D2 ag-2 51.9 | D3 arrestin ag inactive | D2 ag-3 inactive
CCOC(=O)c1c(N)n(-c2ccc(CC)cc2)c2nc3ccccc3nc12	none (no result: D2 ag-1, D2 PAM-1, D2 antag)
COc1ccc(N2CCN(CCCNS(=O)(=O)c3ccc4c(c3)oc(=O)n4C)CC2)cc1	none | D3 arrestin ag inactive | D2 ag-3 inactive
